CHT block = inhibits the human high affinity choline transporter; CHT-expressing cells, membrane potential dye, choline response; hits give low values; B-score at 10 µM; actives 0.86% (n = 310,000); AID 488975;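 active means B-score over 3 SD under the library average, and starting fluorescence ratio not unusually high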;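 further: choline stimulus applied at its EC90 after an EC20 pre-addition; B-score computed on integrated fluorescence ratio after choline addition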
Target sequence (Q9GZV3 whole entry, looked up): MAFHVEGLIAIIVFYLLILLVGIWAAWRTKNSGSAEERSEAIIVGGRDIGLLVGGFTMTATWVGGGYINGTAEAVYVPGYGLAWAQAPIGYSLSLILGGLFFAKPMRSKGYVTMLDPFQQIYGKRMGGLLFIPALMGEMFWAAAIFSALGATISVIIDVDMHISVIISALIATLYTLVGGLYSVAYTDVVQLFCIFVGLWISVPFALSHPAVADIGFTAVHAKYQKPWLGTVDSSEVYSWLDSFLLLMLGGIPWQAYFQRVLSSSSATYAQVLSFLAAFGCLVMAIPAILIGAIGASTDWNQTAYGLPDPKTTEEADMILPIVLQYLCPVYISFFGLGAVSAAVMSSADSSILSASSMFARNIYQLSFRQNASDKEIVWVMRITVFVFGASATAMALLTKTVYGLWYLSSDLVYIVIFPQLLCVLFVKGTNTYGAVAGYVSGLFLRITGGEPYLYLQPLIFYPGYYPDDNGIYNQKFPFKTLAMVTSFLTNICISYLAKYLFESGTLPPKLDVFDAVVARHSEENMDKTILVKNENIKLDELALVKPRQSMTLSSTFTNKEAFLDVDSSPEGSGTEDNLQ
H9c2 TAG inh = triacylglycerol accumulation inhibition; actives 0.66% (n = 230,000); H9c2 cells, Nile Red lipid (TAG) fluorescence; cells loaded with 200 µM oleic acid; AID 651582; inhibition, % at 12.5 µM;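 active means pattern-corrected inhibition of lipid staining of at least 50% with the nuclear-stain viability signal not falling by more than 50%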;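 further: 0% = DMSO wells and 100% = triacsin C control wells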
MIN6 prolif = MIN6 beta-cell proliferation induction. MIN6 cells proliferation, ATPlite luminescence, 48 h; cells starved in 0.2% serum; 100% = growth in 10% serum. proliferation, % at 10 µM. actives 0.29% (n = 330,000). AID 2380;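 active means compounds whose signal lies at least 3.5 SD above the mean of all wells on their plate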;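 further: 0% = DMSO-treated cells in low-serum medium and 100% = 10% serum control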
CHT allo act = allosteric activators of human choline transporter CHT; Q9GZV3; CHT-expressing cells, membrane potential dye, choline EC20; hits give high values; LV-AA mutant CHT in HEK293 cells; B-score at 10 µM; actives 0.49% (n = 310,000);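 active means initial fluorescence not abnormally high and integrated response B-score, plate-corrected, over 3 SD above library mean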
CHT inh conf = confirmation of human choline transporter CHT inhibitors. shares compounds with CHT block. CHT-expressing cells, choline membrane potential dye; LV-to-AA substituted CHT, HEK293 cells. CHT activity remaining % of control (hits give low values), % at 10 µM. actives 70% (n = 2,400). AID 493221;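 active means choline transporter activity left, mean of duplicates at 10 µM, below buffer-only control mean minus 3 SD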;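 further: depolarization triggered by choline at its EC90 following an EC20 pre-addition; 0% = hemicholinium-3 full block and 100% = buffer-only control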
HEK293 CHT ctr = counter-screen for CHT inhibitors: effect in parental HEK293 cells. membrane potential ratio readout (active if shifted either direction beyond buffer ±3SD; no single direction) at 10 µM. shares compounds with CHT block. membrane potential dye, choline response; active = decrease or increase beyond buffer ±3SD. actives 4% (n = 2,400);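 further: parental cells lack the transporter so any hit is non-specific; ratio is peak minus trough fluorescence over baseline after EC90 choline challenge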
Active calls of the source: *. This is a sample that favours compounds with a hit; in the whole collection about 1.7% have one here.

Screening O=C(O)C(Cc1cccs1)c1cccs1 (centres undefined) returned H9c2 TAG inh -10.
For Cc1cnc(CNC(=O)C2CCC(=O)N(CCc3ccc(Cl)cc3)C2)cn1 (centres undefined) the results were MIN6 prolif 3.
For CCOC(=O)c1nc(S(C)(=O)=O)ncc1Cl the results were CHT block -6.3*, MIN6 prolif 0, CHT allo act inactive, CHT inh conf 47%* and HEK293 CHT ctr inactive.
For O=C1C(=O)N(CCCn2ccnc2)C(c2cccnc2)/C1=C(/O)c1ccc(F)cc1 (centres undefined) the results were CHT block inactive, MIN6 prolif -2 and CHT allo act inactive.
Screening O=C(C[n+]1cccc(Br)c1)c1ccccc1 returned CHT block -6*, MIN6 prolif -3, CHT allo act inactive, CHT inh conf 18%* and HEK293 CHT ctr inactive.
`CCCCNC(=O)Nc1c(C(=O)OC)[nH]c2ccc(C)cc12` gave CHT block -6.9*, H9c2 TAG inh 5, MIN6 prolif -2, CHT allo act inactive, CHT inh conf inactive and HEK293 CHT ctr inactive.
`COc1ccc(C(=O)Nc2nc(CC(=O)NCCc3ccccc3)cs2)cc1` gave CHT block -5.1*, H9c2 TAG inh -36, MIN6 prolif -5, CHT allo act inactive, CHT inh conf inactive and HEK293 CHT ctr inactive.
C=Cn1cc[n+](CC(=O)c2ccc(Cl)c(Cl)c2)c1 was read as CHT block -7.2*, H9c2 TAG inh 0, MIN6 prolif 0, CHT allo act inactive, CHT inh conf 48%* and HEK293 CHT ctr inactive.
For COc1ccc(NC(=O)N2CCC(n3cnc4ccccc43)CC2)cc1 the results were CHT block -5.8*, H9c2 TAG inh 19, MIN6 prolif -2, CHT allo act inactive, CHT inh conf 37%* and HEK293 CHT ctr inactive.
Screening O=C(c1ccncc1)N1CCN(c2cc(-c3ccccc3)nc3cc(-c4cccc(Cl)c4)nn23)CC1 returned H9c2 TAG inh 50.
Screening NS(=O)(=O)c1ccc(CCNCc2cc(Cl)ccc2OCc2ccccc2)cc1 returned CHT block -6.5*, MIN6 prolif -5, CHT allo act inactive, CHT inh conf 50%* and HEK293 CHT ctr inactive.
`Oc1c(Br)cc(Br)cc1C=Nc1cccc2ncccc12` gave CHT block -8.2*, H9c2 TAG inh 4, MIN6 prolif -4, CHT allo act inactive, CHT inh conf 53%* and HEK293 CHT ctr inactive.
Screening CCOC(=O)CNC(=O)CSc1nc(Cc2ccccc2)nc2ccccc12 returned CHT block -6.6*, MIN6 prolif 0, CHT allo act inactive, CHT inh conf inactive and HEK293 CHT ctr inactive.
`COc1ccc(N2CCN(S(=O)(=O)c3cn(C)c(=O)n(C)c3=O)CC2)cc1` gave CHT block -5.3*, H9c2 TAG inh -1, MIN6 prolif 0, CHT allo act inactive, CHT inh conf inactive and HEK293 CHT ctr inactive.
Screening Cc1cccc(N2C(=S)NC3c4cc(Cl)ccc4OC2(C)C3C(=O)N(C)C)c1 (centres undefined) returned CHT block inactive, H9c2 TAG inh 11, MIN6 prolif 7 and CHT allo act inactive.
Screening CCc1cccc(C)c1NC(=O)c1ccc(CN2CCc3ccccc3C2)cc1 returned CHT block -5.4*, MIN6 prolif -3, CHT allo act inactive, CHT inh conf 71%* and HEK293 CHT ctr inactive.
For O=C(CSc1nccn1-c1ccccc1)NCc1ccc(F)cc1 the results were CHT block inactive, H9c2 TAG inh -1, MIN6 prolif -1 and CHT allo act inactive.
Screening O=C(Nc1ccc(OCc2ccccc2)cc1)Nc1ccccc1C(=O)NCCCN1CCOCC1 returned CHT block -5*, H9c2 TAG inh -3, MIN6 prolif 1, CHT allo act inactive, CHT inh conf 44%* and HEK293 CHT ctr inactive.
Screening CC(=O)c1ccc(Nc2nc(NCCO)nc(OC(C(F)(F)F)C(F)(F)F)n2)cc1 returned CHT block -5.1*, MIN6 prolif -1, CHT allo act inactive, CHT inh conf 66%* and HEK293 CHT ctr inactive.
`Cc1ccc(C)c(NC(=O)COC(=O)c2cccc3c2C(=O)c2ccccc2C3=O)c1` gave CHT block inactive, MIN6 prolif -6 and CHT allo act inactive.
For Cc1ccc(CN2CCN(Cc3cnc(N4CCOCC4)s3)CC2CCO)cc1 (centres undefined) the results were CHT block inactive, H9c2 TAG inh 7, MIN6 prolif -4 and CHT allo act inactive.
For CC(C)C[C@H]1CN=C(Nc2ccccc2)N1CCC1CCCCC1 the results were CHT block inactive, H9c2 TAG inh 11, MIN6 prolif -8 and CHT allo act inactive.
Screening CCOC(=O)CC1(C)NC(=O)c2c(C)sc(C(=O)OCC)c2N1 (centres undefined) returned CHT block inactive, H9c2 TAG inh 12, MIN6 prolif -5 and CHT allo act inactive.
CCOC(=O)c1sc(NNC(=O)c2ccc(C)cc2)nc1C was read as CHT block inactive, H9c2 TAG inh 13, MIN6 prolif 0 and CHT allo act inactive.
`CN(C)c1nc(N)c([N+](=O)[O-])c(NCCO)n1` gave CHT block inactive, MIN6 prolif 0 and CHT allo act inactive.
For Nc1cc(S(=O)(=O)N2CCCCC2)ccc1Oc1ccc(Cl)cc1 the results were CHT block -9.4*, H9c2 TAG inh 4, MIN6 prolif -5, CHT allo act inactive, CHT inh conf inactive and HEK293 CHT ctr inactive.
Screening CCCCCC(=O)c1ccc(O)cc1O returned CHT block -6.1*, H9c2 TAG inh 5, MIN6 prolif 0, CHT allo act inactive, CHT inh conf 55%* and HEK293 CHT ctr inactive.
Screening COc1ccc(C(=O)NCCCn2cccn2)cc1OC1CCN(C(C)=O)CC1 returned H9c2 TAG inh -6 and MIN6 prolif -1.
For Cc1ccc(-c2ocnc2C(=O)Nc2ccccc2C(=O)N2CCCC2)cc1 the results were CHT block inactive, MIN6 prolif 7 and CHT allo act inactive.

Source: PubChem
